Compound activity as filed in PubChem BioAssay.
FXN GAA850 act – increases GAA850 frataxin promoter reporter activity; HEK293 lucGAA850 FXN promoter luciferase reporter, 24 h; percent of 10 µM SAHA response; activation, % at 6 µM; 0.56% of 360,000 active;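 active = activation above the average of all compounds screened plus 3 SD, cutoff fixed separately per campaign, cut at about 7.5% in these data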;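 also: 0% = DMSO wells and 100% = 10 µM SAHA wells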
DAX1 inh-1 – DAX1 (NR0B1) inhibition, primary screen. HEK293T StAR-luciferase reporter, SF-1/DAX-1 repression relief. inhibition, % at 6.8 µM. 1.1% of 370,000 active. AID 652010;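 active = inhibition above the mean over all tested compounds plus 3 SD, cut at about 3.6% in these data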;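 also: 0% = DAX-1 cells with DMSO and 100% = cells lacking DAX-1 with DMSO; higher inhibition means more luminescence from relief of DAX-1 repression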
hcDAF12 agonist – activators of H. contortus DAF-12 nuclear receptor; HEK293 hcDAF-12 lit1-tk-luc reporter, luminescence; 0% DMSO, 100% Δ7-dafachronic acid; activation, % at 6.8 µM; 1.4% of 370,000 active;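 active = activation above the mean of all tested compounds plus 3 SD, cut at about 5.5% in these data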;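 also: 100% = response to 3 µM Δ7-dafachronic acid high control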
ssDAF12 agonist – S. stercoralis DAF-12 activation, primary screen; activation, % at 6.8 µM; 1% of 370,000 active; HEK293 ssDAF-12/GRIP1 lit1-tk-luc reporter, luminescence; % of 3 µM dafachronic acid response;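 active = activation above the mean over all tested compounds plus 3 SD, cut at about 0.9% in these data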;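 also: 0% = DMSO-only wells and 100% = 3 µM delta7-dafachronic acid wells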
DAX1 inh-2 – inhibits human nuclear receptor DAX1; P51843; HEK293 Gal4-DAX1 luciferase reporter, luminescence; inhibition, % at 6.75 µM; 0.99% of 340,000 active;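 active = inhibition above the mean over all tested compounds plus 3 SD, cut at about 4.2% in these data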;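 also: 0% = DAX1-transfected cells with DMSO and 100% = empty-vector control cells with DMSO; inhibition shows as a rise in luminescence from relieved DAX1 repression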
Target sequence (P51843 207-470 limits assumed): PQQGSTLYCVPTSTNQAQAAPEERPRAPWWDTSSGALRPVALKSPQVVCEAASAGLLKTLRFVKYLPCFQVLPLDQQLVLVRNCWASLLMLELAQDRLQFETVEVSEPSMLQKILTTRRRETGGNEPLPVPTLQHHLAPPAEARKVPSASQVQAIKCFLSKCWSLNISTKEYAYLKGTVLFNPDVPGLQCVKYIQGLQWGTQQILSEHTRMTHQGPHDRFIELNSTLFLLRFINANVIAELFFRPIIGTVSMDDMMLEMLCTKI
hgDAF-12 ag – agonists of H. glycines DAF-12 nuclear receptor | HEK293 GAL4-hgDAF12 UAS-luciferase reporter, agonist luminescence; normalized to butyrate control | 1.8% of 370,000 active | AID 687014 | activation, % at 6.8 µM;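 active = activation above a cutoff set at the mean of all screened compounds plus 3 SD, cut at about 10% in these data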;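 also: 0% = DMSO wells and 100% = sodium butyrate wells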
LXRb hcDAF ctr – counter-screen for hcDAF-12 agonists: agonists of human LXR-beta; shares compounds with hcDAF12 agonist; HEK293 Gal4-LXR tk-luc reporter, luminescence, 24 h; normalized: DMSO 0%, positive control 100%; activation, % at 6.8 µM; 3,400 tested, under 10 active; AID 743027;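 active = mean percent activation of the reporter above a cutoff set as the average over tested compounds plus their standard deviation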
Target sequence (P55055 whole entry, looked up, the tested form may be a part): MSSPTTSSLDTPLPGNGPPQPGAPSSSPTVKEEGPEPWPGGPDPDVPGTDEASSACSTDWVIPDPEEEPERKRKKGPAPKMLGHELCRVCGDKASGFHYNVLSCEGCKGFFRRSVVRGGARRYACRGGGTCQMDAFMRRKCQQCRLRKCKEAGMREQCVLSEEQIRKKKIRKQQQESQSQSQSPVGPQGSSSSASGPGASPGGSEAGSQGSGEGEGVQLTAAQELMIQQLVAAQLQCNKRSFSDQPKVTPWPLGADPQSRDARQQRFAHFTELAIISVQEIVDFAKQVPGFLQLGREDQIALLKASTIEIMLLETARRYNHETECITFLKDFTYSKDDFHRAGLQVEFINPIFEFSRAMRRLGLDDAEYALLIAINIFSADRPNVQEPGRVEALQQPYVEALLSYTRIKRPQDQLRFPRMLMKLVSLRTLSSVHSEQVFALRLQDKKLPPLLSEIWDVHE
hcDAF12 ag – confirmation of H. contortus DAF-12 agonists; shares compounds with hcDAF12 agonist; HEK293 hcDAF-12 lit1-tk-luc reporter, luminescence; % of Δ7-dafachronic acid response; activation, % at 6.8 µM; 61% of 3,400 active; AID 743032;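 active = mean activation across triplicate tests above the threshold derived from the earlier primary screen, cut at about 5.5% in these data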;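 also: 0% = DMSO only wells and 100% = 3 µM Δ7-dafachronic acid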
hgDAF12 ag – hgDAF-12 agonism, confirmation assay | shares compounds with hgDAF-12 ag | HEK293 GAL4-hgDAF12 luciferase reporter, agonist mode; percent of butyrate response | activation, % at 6.8 µM | 80% of 3,300 active;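 active = mean activation over triplicate wells above the hit cutoff derived from the earlier primary screen, cut at about 11% in these data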;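 also: 0% = DMSO low control and 100% = 2 mM sodium butyrate high control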
LXRb DAF12 ctr – counter-screen for DAF-12 agonists: agonists of human LXR-beta; shares compounds with hgDAF-12 ag; HEK293 Gal4-LXR luciferase reporter, 24 h; activation, % at 6.8 µM; 3,300 tested, under 10 active; AID 743051;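 active = mean activation of the triplicate above a set limit carried over from the primary screen, none filed active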
* hit, by the source's call. Only some compounds are listed: those with a hit (about 4.5% of all), similar ones and a draw of the others.

What do the screens show for `O=C(CN1C(=O)CCC1=O)Nc1nc(-c2nc3ccccc3s2)cs1`?
FXN GAA850 act: 4.0; DAX1 inh-1: 4.5*; hcDAF12 agonist: 7.6*; ssDAF12 agonist: 1.2*; DAX1 inh-2: 1.1; hgDAF-12 ag: 16.1*; LXRb hcDAF ctr: 0.9; hcDAF12 ag: 4.0; hgDAF12 ag: 12.2*; LXRb DAF12 ctr: 0.4

What do the screens show for `C=CCN(C)CC#Cc1ccc(OC)cc1`?
DAX1 inh-1: -0.1; hcDAF12 agonist: -2.0; ssDAF12 agonist: -0.4; hgDAF-12 ag: -2.1

Results for CCOc1cc(C2NN=C(c3ccccc3)S2)ccc1OCc1ccccc1Cl (configuration not stated) ?
FXN GAA850 act: 4.7; DAX1 inh-1: 3.4; hcDAF12 agonist: 8.7*; ssDAF12 agonist: 1.4*; DAX1 inh-2: 5.9*; hgDAF-12 ag: 16.3*; LXRb hcDAF ctr: 1.6; hcDAF12 ag: 9.2*; hgDAF12 ag: 16.5*; LXRb DAF12 ctr: 0.7

How did COc1ccc2c(c1)[C@@]1(NCCc3c1[nH]c1ccc(OC)cc31)C(=O)N2 do in these assays?
DAX1 inh-1: 0.8; hcDAF12 agonist: -0.9; ssDAF12 agonist: -1.3; hgDAF-12 ag: -2.3

What do the screens show for `Cc1ccc(-c2nc(-c3ccncc3)no2)c(Cl)c1`?
FXN GAA850 act: 1.4; DAX1 inh-1: 2.7; hcDAF12 agonist: 7.6*; ssDAF12 agonist: 1.5*; DAX1 inh-2: 0.1; hgDAF-12 ag: 15.8*; LXRb hcDAF ctr: 1.5; hcDAF12 ag: 8.5*; hgDAF12 ag: 16.3*; LXRb DAF12 ctr: 1.2

How did COc1ccc(Cl)cc1NC(=O)COC(C)=O do in these assays?
FXN GAA850 act: -3.3; DAX1 inh-1: 0.2; hcDAF12 agonist: -1.1; ssDAF12 agonist: -1.5; DAX1 inh-2: 0.1; hgDAF-12 ag: -0.3

How did O=C(OC12CCCN(C1)/C(=C/c1ccc(Cl)cc1)C2)c1cccc(F)c1 (configuration not stated) do in these assays?
DAX1 inh-1: -0.8; hcDAF12 agonist: -1.5; ssDAF12 agonist: -0.9; hgDAF-12 ag: 3.6

How did O=C(CSc1nnc(-c2cccnc2)n1-c1ccc(Cl)cc1)c1ccc(F)cc1 do in these assays?
DAX1 inh-1: -1.2; hcDAF12 agonist: -0.6; ssDAF12 agonist: -1.8; hgDAF-12 ag: 1.0

Results for N/C(=N\OC(=O)c1ccc(Cl)cc1Cl)c1ccc(Cl)cc1 ?
FXN GAA850 act: -4.2; DAX1 inh-1: -0.1; hcDAF12 agonist: 2.2; ssDAF12 agonist: 0.0; DAX1 inh-2: 4.2; hgDAF-12 ag: 2.3

How did Fc1ccc(-c2csc(Nc3ccccn3)n2)cc1 do in these assays?
FXN GAA850 act: 6.2; DAX1 inh-1: 2.3; hcDAF12 agonist: 20.6*; ssDAF12 agonist: 4.3*; DAX1 inh-2: 3.4; hgDAF-12 ag: 20.4*; LXRb hcDAF ctr: 2.0; hcDAF12 ag: 15.6*; hgDAF12 ag: 26.2*; LXRb DAF12 ctr: 1.0

How did CC1(C)CC(=O)C2=C(C1)N(c1ccc(F)cc1)C(=O)CC2c1cccnc1 (configuration not stated) do in these assays?
FXN GAA850 act: 0.3; DAX1 inh-1: -0.1; hcDAF12 agonist: -1.5; ssDAF12 agonist: -1.7; DAX1 inh-2: 0.7; hgDAF-12 ag: 0.4

What do the screens show for `Cc1ccc(N/N=C(\C#N)C(=O)c2ccsc2)cc1`?
FXN GAA850 act: 3.1; DAX1 inh-1: -0.4; hcDAF12 agonist: 0.1; ssDAF12 agonist: -1.2; DAX1 inh-2: 0.3; hgDAF-12 ag: 2.3

What do the screens show for `COc1ccc2cc(C(=O)N3CCc4ccccc43)[nH]c2c1`?
FXN GAA850 act: 3.7; DAX1 inh-1: 3.2; hcDAF12 agonist: 14.4*; ssDAF12 agonist: 1.6*; DAX1 inh-2: 2.5; hgDAF-12 ag: 19.1*; LXRb hcDAF ctr: 1.7; hcDAF12 ag: 12.5*; hgDAF12 ag: 23.9*; LXRb DAF12 ctr: 1.3

What do the screens show for `O=C(Nc1ccc2c(c1)OCCO2)c1ccc(Cl)cc1Cl`?
FXN GAA850 act: 1.6; DAX1 inh-1: 2.0; hcDAF12 agonist: 8.0*; ssDAF12 agonist: 0.9; DAX1 inh-2: -1.9; hgDAF-12 ag: 13.5*; LXRb hcDAF ctr: 1.8; hcDAF12 ag: 8.0*; hgDAF12 ag: 18.7*; LXRb DAF12 ctr: 0.9

What do the screens show for `CCn1nnc(NC(=O)c2cc3ccccc3o2)n1`?
FXN GAA850 act: 3.7; DAX1 inh-1: 1.4; hcDAF12 agonist: 1.3; ssDAF12 agonist: -0.3; DAX1 inh-2: 0.0; hgDAF-12 ag: 3.3

What do the screens show for `Cc1ccc(Nc2nc(-c3ccc(F)cc3)cs2)nc1`?
FXN GAA850 act: 5.0; DAX1 inh-1: 1.6; hcDAF12 agonist: 17.8*; ssDAF12 agonist: 2.7*; DAX1 inh-2: 6.4*; hgDAF-12 ag: 14.4*; LXRb hcDAF ctr: 1.1; hcDAF12 ag: 11.1*; hgDAF12 ag: 17.8*; LXRb DAF12 ctr: 0.9

How did COCC1CCN(C(=O)c2cc(COc3ccc(F)cc3F)on2)C1 (configuration not stated) do in these assays?
FXN GAA850 act: -0.2; DAX1 inh-1: 1.8; hcDAF12 agonist: -1.5; ssDAF12 agonist: -1.1; DAX1 inh-2: 0.2; hgDAF-12 ag: -0.8

Results for O=C(Nc1ccc2c(c1)OCCO2)c1cccc(Cl)c1 ?
FXN GAA850 act: 4.0; DAX1 inh-1: 2.0; hcDAF12 agonist: 9.9*; ssDAF12 agonist: -0.1; DAX1 inh-2: 3.3; hgDAF-12 ag: 17.6*; LXRb hcDAF ctr: 1.2; hcDAF12 ag: 3.7; hgDAF12 ag: 15.4*; LXRb DAF12 ctr: 0.7

What do the screens show for `CCOc1ccc(C(=O)Nc2ccccc2C(=O)O)cc1`?
FXN GAA850 act: 5.2; DAX1 inh-1: 3.4; hcDAF12 agonist: 8.2*; ssDAF12 agonist: 1.1*; DAX1 inh-2: -0.3; hgDAF-12 ag: 18.3*; LXRb hcDAF ctr: 1.1; hcDAF12 ag: 8.3*; hgDAF12 ag: 14.9*; LXRb DAF12 ctr: 0.8

What do the screens show for `CCOC(=O)c1csc(-c2sccc2Br)n1`?
FXN GAA850 act: 5.5; DAX1 inh-1: 2.9; hcDAF12 agonist: 7.0*; ssDAF12 agonist: 0.9*; DAX1 inh-2: 3.1; hgDAF-12 ag: 15.8*; LXRb hcDAF ctr: 0.9; hcDAF12 ag: 5.8*; hgDAF12 ag: 16.4*; LXRb DAF12 ctr: 1.0
